Source: PubChem BioAssay
MEKK2 WT-MEK5 = raises or lowers MEK5 binding to wildtype human MEKK2 PB1 domain | bead flow cytometry, Alexa488-MEK5 binding to MEKK2 WT; actives lie on both sides | binding response (% of control), % at 10 µM | 1.1% of 290,000 active; in the data active = binding response below about 67% or above about 130%
MEKK2 mut-MEK5 = signal of MEK5 binding to mutant human MEKK2 PB1 domain; bead flow cytometry, Alexa488-MEK5 binding to MEKK2 mutant; AID 1530; 0.35% of 290,000 active; percent response, % at 10 µM; in the data active = percent response above about 24%, passing the limit was not always enough
MEKK3 PB1 HTS = MEKK3-MEK5 PB1 interaction, increase or decrease; bead-based flow cytometry, Alexa488-MEK5 binding to MEKK3; actives lie on both sides; 0 = blocked by unlabeled MEK5, 100 = vehicle; binding response (% of control), % at 10 µM; 1.4% of 290,000 active;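 active = binding response more than 3 SD above or below the average of its plate-row segment, actives on both sides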;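 note: Alexa488 bead fluorescence after subtracting the streptavidin-only scavenger bead signal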
Target sequence (Q99759 whole entry, looked up): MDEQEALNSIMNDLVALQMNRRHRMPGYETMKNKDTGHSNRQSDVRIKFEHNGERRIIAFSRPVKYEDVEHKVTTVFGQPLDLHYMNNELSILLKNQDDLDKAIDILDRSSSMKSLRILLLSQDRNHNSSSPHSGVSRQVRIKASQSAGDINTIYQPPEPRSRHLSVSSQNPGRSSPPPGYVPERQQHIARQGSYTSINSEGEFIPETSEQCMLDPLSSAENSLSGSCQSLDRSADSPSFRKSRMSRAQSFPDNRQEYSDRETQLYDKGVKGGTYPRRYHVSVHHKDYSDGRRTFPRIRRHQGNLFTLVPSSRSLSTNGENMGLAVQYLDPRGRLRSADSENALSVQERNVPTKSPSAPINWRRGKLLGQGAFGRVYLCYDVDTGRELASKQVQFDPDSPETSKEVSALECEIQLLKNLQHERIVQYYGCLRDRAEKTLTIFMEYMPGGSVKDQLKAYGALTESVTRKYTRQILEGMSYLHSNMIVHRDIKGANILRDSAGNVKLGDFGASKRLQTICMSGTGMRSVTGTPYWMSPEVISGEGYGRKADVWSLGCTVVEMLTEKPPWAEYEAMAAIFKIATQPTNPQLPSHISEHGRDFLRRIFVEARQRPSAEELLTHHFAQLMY
GRK2 aptamer HTS = inhibitors of human GRK2 displacing RNA aptamer; 0.59% of 330,000 active; P25098; bead flow cytometry, FAM-aptamer displacement from GRK2; inhibition of aptamer binding, % at 10 µM;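 active = inhibition of aptamer binding above 40%, roughly 3 SD of noise, on plates passing a quality check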;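 note: median bead fluorescence of bound FAM aptamer so fluorescent compounds give negative values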
An asterisk follows results filed as active; · = no result given; [ ] = remark or other dose. Only some compounds are listed: those with a hit (about 2.5% of all), similar ones and a draw of the others.

SMILES	MEKK2 WT-MEK5	MEKK2 mut-MEK5	MEKK3 PB1 HTS	GRK2 aptamer HTS
O=C(CCN1C(=O)c2cccc3cccc(c23)C1=O)Nc1ccccc1	102.0	5.0	101.0	0.0
CCOC(=O)C1=NN(C(C)=O)C2(CC(=O)N(c3cc(C)cc(C)c3)C2=O)C1 (stereo not drawn)	107.0	1.0	121.0	100.0*
Cc1c(CN2CCC(C(=O)Nc3cccc(-c4cccc(Cl)c4)c3)CC2)cnn1C	136.0*	12.0	97.0	0.0
O=C(N/N=C/c1ccccc1OC(F)F)NC1CCCCC1	82.0	-23.0	88.0	2.0
COc1ccc(/C=C2/Sc3ccc(C(=O)NCCN4CCCCCC4)cc3NC2=O)cc1	281.0*	71.0*	111.0	0.0
Cc1cccc(Nc2ccc([N+](=O)[O-])cn2)c1	99.0	-3.0	100.0	0.0
COC(=O)[C@@H](NC(=O)N1CCN(C(=O)C2COc3ccccc3O2)CC1)C(C)C (stereo partly drawn)	99.0	0.0	100.0	2.0
O=C(CSc1nc2ccccc2c(=O)n1Cc1ccc(Cl)cc1)NCc1cccs1	96.0	-2.0	100.0	0.0
CCC1CSC(Nc2ccc(C(=O)/C=C/c3ccc(OC)c(OC)c3)cc2)=N1 (stereo not drawn)	88.0	0.0	91.0	48.0*
CC1(C)CC2CC(C)(CN2C(=O)COC(=O)c2ccc(NC(=O)CC#N)cc2)C1 (stereo not drawn)	·	·	·	1.0
COC1=C(N)C(=O)c2nc(-c3nc(C(=O)O)c(C)c(-c4ccc(OC)c(OC)c4O)c3N)ccc2C1=O	95.0	2.0	99.0	66.0*
CCCN1CCN(CCCNC(=O)c2cc3c(s2)-c2ccccc2OC3)CC1	120.0	8.0	102.0	0.0
O=C(Nc1ccc(Nc2ccncc2)cc1)c1ccc(Nc2ccnc3ccc([N+](=O)[O-])cc23)cc1[N+](=O)[O-]	28.0*[inhibitor]	-49.0	13.0*[inhibitor]	0.0
COC(=O)c1c(C)nc2nonc2c1N	101.0	-4.0	102.0	0.0
Cc1onc(-c2ccccc2)c1C(=O)N1CCN(S(=O)(=O)c2ccc(OC(F)(F)F)cc2)CC1	104.0	-2.0	105.0	1.0
COCCC(=O)N1CCC(n2nccc2NC(=O)c2ccccc2C)CC1	99.0	-8.0	96.0	0.0
COc1cc(N2CCCC2)c(OC)cc1/C=C(/C#N)c1cccc(F)c1	101.0	155.0*	97.0	0.0
Cc1ccc(S(=O)(=O)N2CCN(C(=O)CSc3ccccn3)CC2)c(C)c1	·	·	·	0.0
c1ccc2c(N3CCCCC3)nc(N3CCCCC3)nc2c1	·	·	·	1.0
O=C(CCS(=O)(=O)c1ccc(Cl)cc1)Nc1ccc(N2CCOCC2)cc1	100.0	3.0	98.0	0.0
COC(=O)c1ccc(S(=O)(=O)N2CCCN(Cc3ccccc3)CC2)n1C	101.0	5.0	102.0	1.0
Cc1ccc(C)c(NC(=O)CN(C)C(=O)c2cc3c(s2)CCCCC3)c1	·	·	·	0.0
COCCNC(=O)/C(C#N)=C/c1cc(Br)c(O)c(OC)c1	96.0	-4.0	99.0	43.0*
CN1CCN(c2ccccc2NC(=O)c2ccc(-c3ccccc3[N+](=O)[O-])o2)CC1	135.0*	20.0	106.0	0.0
COCCSc1ccccc1C(=O)Nc1ccccc1C#N	102.0	1.0	100.0	32.0
SMILES	MEKK2 WT-MEK5	MEKK2 mut-MEK5	MEKK3 PB1 HTS	GRK2 aptamer HTS
CCCOc1cc(N(CC)CC)ccc1/C=C(/C#N)c1nc2ccc(C)cc2[nH]1	57.0*	87.0*	111.0	0.0
CCCCc1oc2ccccc2c1C(=O)c1cc(I)c(OCCN(CC)CC)c(I)c1	163.0*	51.0*	119.0	0.0
Cn1c(=O)[nH]c(NCCc2ccc(O)cc2)c([N+](=O)[O-])c1=O	·	·	·	0.0
COc1ccc(-n2c(SCC(=O)Nc3cc(C)on3)nc3ccccc3c2=O)cc1Cl	·	83.0*	92.0	0.0
Cc1cc(C)cc(OCC(=O)N/N=C/c2ccncc2)c1	113.0	5.0	105.0	55.0*
CC(OC(=O)c1c[nH]c2ccccc12)C(=O)N1CCCC1 (stereo not drawn)	·	·	·	1.0
O=C(Cn1ncc2c([nH]c3ccccc32)c1=O)Nc1ccc(CN2CCCCC2)cc1	147.0*	25.0*	107.0	0.0
O=C(Nc1ccc(S(=O)(=O)NC2=NCCCCC2)cc1)c1ccc(Cl)c([N+](=O)[O-])c1	·	·	·	5.0
COc1ccc(C2=NN(C(=O)CSc3ncccn3)C(c3cccc(OC)c3OC)C2)cc1 (stereo not drawn)	-7.0*	-27.0	87.0	0.0
CCn1c(=O)c(-c2ccccc2)c(O)c2ccccc21	99.0	-2.0	96.0	0.0
CCN1CCN(C(=O)C(=O)c2cn(CC(=O)N3CCCCCC3)c3ccccc23)CC1	56.0*	9.0	102.0	22.0
Cc1cc(-c2csc(N)n2)c(C)n1C	102.0	9.0	99.0	30.0
O=C(NCc1ccc2c(c1)OCO2)C(=O)Nc1cc2c3c(c1)CC(=O)N3CCC2	·	·	·	3.0
Cc1cccc2c1-c1sc(C(=O)NCCCN3CCCC(C)C3)cc1CO2 (stereo not drawn)	171.0*	24.0*	105.0	0.0
CC1CC(C)CN(CCCNC(=O)c2cc3c(s2)-c2ccccc2OC3)C1 (stereo not drawn)	142.0*	25.0*	106.0	0.0
CCn1c(C)c(C)c2cc(C(=O)NCCCN3CCCC3)ccc21	144.0*	14.0	104.0	0.0
Cc1ccc(Nc2c(-c3ccccn3)nc3cccc(C)n23)cc1	88.0	-8.0	100.0	1.0
CN(/N=C/c1ccncc1)C1=NCCN1	111.0	11.0	110.0	0.0
C=CCn1cc(CN2CCC(C(=O)Nc3cccc(-c4cccc(Cl)c4)c3)CC2)c(C)n1	157.0*	10.0	99.0	8.0
Cc1nc([N+](=O)[O-])c(C(=O)OCc2ccc(C#N)cc2)n1C	107.0	0.0	108.0	0.0
C/C(CCC(=O)O)=N/Nc1ccc([N+](=O)[O-])cc1[N+](=O)[O-]	91.0	-3.0	94.0	0.0
C=CCn1cc(CN2CCC(C(=O)Nc3cccc(-c4cccc(F)c4)c3)CC2)c(C)n1	135.0*	16.0	105.0	0.0
Cc1ccc(CSc2nnc(SCC(=O)N/N=C/C=C/c3ccco3)s2)cc1	115.0	24.0	106.0	83.0*
Cc1cccc(N=C2NN=C(c3ccc4c(c3)OCCO4)CS2)c1	98.0	3.0	104.0	0.0
Cc1nn(-c2ccccc2)c2nc(C(F)F)cc(C(F)F)c12	·	·	·	2.0
SMILES	MEKK2 WT-MEK5	MEKK2 mut-MEK5	MEKK3 PB1 HTS	GRK2 aptamer HTS
Cc1oc2c(c1C(=O)c1ccccc1)C(=O)C(=O)c1ccccc1-2	106.0	8.0	107.0	58.0*
O=C(Nc1ccnn1C1CCN(Cc2ccc(Cl)cc2)CC1)C1CCCC1	114.0	5.0	102.0	3.0
C=C(C)C(=O)Nc1ccc2c(c1)OCCOCCOCCO2	97.0	-18.0	93.0	93.0*
CCN1CCCC1CNC(=O)CN(C)S(=O)(=O)c1ccc(Cl)cc1 (stereo not drawn)	103.0	0.0	103.0	0.0
CCOC(=O)C1=C(c2ccccc2)NC(=O)NC1c1cc(Cl)c(O)c(OC)c1 (stereo not drawn)	98.0	-8.0	95.0	1.0
O=C(c1ccc(F)cc1)N(Cc1cccs1)C1CCS(=O)(=O)C1 (stereo not drawn)	0.0*[inhibitor]	-18.0	2.0*[inhibitor]	0.0
